Rows were chosen to be rich in hits. Some 2.3% of all compounds tested hit in one or more screens of this group.
FBPA coupling cs: inhibits coupling enzyme system, counter-screen for aldolase hits | AID 2472 | 0.67% of 290,000 active | activity change, negative = inhibition, % at 58.2 µM, hits read low | coupling enzyme system counterscreen, AmpLite Red fluorescence; in the data active = activity change below about -30%; note: % is set by controls: 0 for no effect and ±100 for the full control effect
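Activity here indicates interference with the coupling reaction, not aldolase inhibition. Compounds at 57.5 uM final met coupling enzymes for 10 min at RT; substrate and AmpLite Red detection followed, with a 525/598 nm fluorescence read after 20 min.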
RGS12 GoLoco inh: RGS12 GoLoco-Gai1 interaction inhibition; P63096; Gai1:RGS12 GoLoco peptide FP, rhodamine, 10 min; Potency, µM (doses to about 61.6 µM), without a hit: top-dose activity, negative = inhibition, usual class: inhibitors; 0.44% of 230,000 active; AID 880; active = well fitted inhibition curve with a large enough effect, not every such curve was filed as active; inactive = no such curve, though single readings can be large or run the other way; note: potency is the fitted concentration of half-maximal effect; % is set by controls: 0 for no effect and ±100 for the full control effect; nearly all actives have a fitted effect of over 30% in size
Target sequence (P63096 whole entry, looked up): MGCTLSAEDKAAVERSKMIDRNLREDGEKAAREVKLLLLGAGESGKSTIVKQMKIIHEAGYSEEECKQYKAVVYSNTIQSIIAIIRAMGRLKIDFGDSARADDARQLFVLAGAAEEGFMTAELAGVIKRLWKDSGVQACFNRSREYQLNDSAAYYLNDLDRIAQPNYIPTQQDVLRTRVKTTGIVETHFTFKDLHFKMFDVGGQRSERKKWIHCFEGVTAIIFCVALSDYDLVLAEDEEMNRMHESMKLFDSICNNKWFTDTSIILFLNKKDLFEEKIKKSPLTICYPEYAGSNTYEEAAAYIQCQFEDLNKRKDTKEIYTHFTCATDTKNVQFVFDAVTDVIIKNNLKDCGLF
HttQ103 aggreg: inhibitors of mutant huntingtin aggregate formation in PC12 cells | PC12 HttQ103-GFP aggregates, Acumen cytometry, 40 h | Potency, µM (top dose mostly 46.1 µM), without a hit: top-dose activity change, negative = inhibition, usual class: inhibitors | 1.1% of 220,000 active | AID 1688; note: potency is the fitted concentration of half-maximal effect; % is set by controls: 0 for no effect and ±100 for the full control effect; nearly all actives have a fitted effect of over 60% in size
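Aggregates are detected as GFP objects 1–25 µm with signal 6 STDEV over background in lysates of induced PC12 cells. These carry Huntingtin exon 1 with 103 glutamines fused to GFP under an ecdysone promoter; compounds titrated.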
VDR inh: inhibitors of human vitamin D receptor | P11473 | VDR-SRC2-3 peptide fluorescence polarization, 2 h | Potency, µM, for the others: max response, negative = inhibition, hits mostly inhibitors | 0.93% of 400,000 active | AID 504847; note: potency is the fitted concentration of half-maximal effect; % is set by controls: 0 for no effect and ±100 for the full control effect
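After 23 nl compound addition and a short centrifugation, plates sat for 2 hours at ambient temperature; polarization of fluorescence then indicated loss of VDR binding to peptide SRC2-3.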
HTT ATP protect: protects HTT-Q103 PC12 cells, measured by ATP | PC12 HTT-Q103 induced, cytoprotection, ATP luminescence, 40 h | Potency, µM (doses to about 56.4 µM), for the others: cytoprotection (ATP increase), actives largely listed as activators | 0.14% of 230,000 active; note: potency is the fitted concentration of half-maximal effect; % of control where 0% means no effect; nearly all actives have a fitted effect of over 45% in size
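Compounds were screened for protection of PC12 cells against cell death after tebufenozide induction (100 nM final) of mutant Huntingtin exon 1 (Q103) fused to GFP.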
KDM4E inh: blocks human JMJD2E demethylase activity; B2RXH2; JMJD2E catalytic domain, FDH-coupled NADH fluorescence (FDH is formaldehyde dehydrogenase); Potency, µM (highest dose often 57.1 µM), inactives show at the highest dose activity change, negative = inhibition, hits mostly inhibitors; 1.6% of 230,000 active; active = well fitted inhibition curve with a large enough effect, not every such curve was filed as active; inconclusive = small, poorly fitted or top-dose-only effect, or another doubt; inactive = no such curve, though single readings can be large or run the other way;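 note: potency is the fitted concentration of half-maximal effect; 0% = wells with enzyme and -100% = buffer wells without enzyme; nearly all actives have a fitted effect of over 50% in size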
Target sequence (B2RXH2 1-337 limits assumed): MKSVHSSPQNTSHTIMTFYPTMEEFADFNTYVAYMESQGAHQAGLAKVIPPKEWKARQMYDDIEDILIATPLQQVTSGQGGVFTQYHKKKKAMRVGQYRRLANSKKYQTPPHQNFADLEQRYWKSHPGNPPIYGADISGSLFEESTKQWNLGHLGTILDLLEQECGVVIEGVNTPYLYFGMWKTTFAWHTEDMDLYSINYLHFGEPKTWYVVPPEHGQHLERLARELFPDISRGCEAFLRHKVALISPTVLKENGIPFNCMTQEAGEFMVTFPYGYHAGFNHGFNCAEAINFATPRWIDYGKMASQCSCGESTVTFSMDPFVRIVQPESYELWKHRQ
Numbers without * were called inactive; ? = inconclusive; . = not tested or not shown; ! = not confirmed by another sample; [ ] = remark or other dose. Unless noted, calls come from the whole dose curve; as a rule, active = well fitted curve in the direction sought with a large enough effect; inconclusive = small, poorly fitted or top-dose-only effect, or another doubt; inactive = no such curve, though single readings can be large; an effect the other way counts as inactive or inconclusive.

SMILES | FBPA coupling cs | RGS12 GoLoco inh | HttQ103 aggreg | VDR inh | HTT ATP protect | KDM4E inh
CCCCN(CCCC)S(=O)(=O)c1ccc(NC(=O)c2cccs2)cc1 | -1 | 8% | 13µM* | 23% | 9%[10 µM] | -13%
Cc1ccc(C(C2C(=O)CC(C)(C)CC2=O)C2C(=O)CC(C)(C)CC2=O)s1 | 0 | -8% | 12% | 40µM* | -37% | -11%
CNC[C@@H](SC)c1ccc(O)c(O)c1 | . | 7%[14.2 µM] | . | . | 14%[10 µM] | .
O=C1OC(c2ccccc2)/C(=C(/O)c2ccc(Cl)cc2)C1=O (stereo unspecified) | 0 | -69% | ? | 45µM* | -88%[10 µM] | 3%
Cc1cccc(/C=C/C(=O)c2ccc(NC3=NCCCS3)cc2)c1 | 2 | 1% | 24% | 20µM* | -15%[10 µM] | -8%
Cc1c(CCNS(=O)(=O)c2ccccc2)sc2nc(-c3ccc(Cl)cc3)nn12 | . | . | . | 9% | . | .
C[C@@H](NC(=O)[C@@H]1Cc2ccccc2CN1C(=O)OC(C)(C)C)C(=O)NCC1CCCO1 (stereo partly specified) | . | . | . | 1% | . | .
CCOC(=O)C(CC)(CC)C(=O)/C=C/c1cccc(Br)c1 | . | . | . | 79µM* | . | .
COc1cc2c(C#N)c(N3CCOCC3)nc(N)c2c(N)n1 | -52* | 18% | ? | 5% | -15%[10 µM] | ?
CCc1ccc(N2C(=O)CSC23C(=O)N(Cc2cccc(OC)c2)c2ccccc23)cc1 (stereo unspecified) | . | . | . | 4% | . | .
COc1ccc(CNC(=O)Cn2nc3c(cc2=O)CCCC3)cc1 | . | . | . | 13% | . | .
O=C(c1ccco1)N1CCC2(CCCN(C(c3ccccc3)c3ccccc3)C2)CC1 | -2 | 50% | . | 35µM* | 16% | .
CCN(CC)S(=O)(=O)c1ccc(/C=C/C(=O)OCC(=O)Nc2ccc(C(N)=O)cc2)cc1 | 4 | -4% | -1% | 2% | -28% | -6%
CC(C)(C)NC(=O)COc1coc(CN2CCN(C(=O)c3ccco3)CC2)cc1=O | . | . | . | -8% | . | .
Cc1ccc(N/N=C2\CC(=O)c3ccccc32)cc1Cl | -18 | 10% | -24%[9.22 µM] | . | -10%[10 µM] | 22µM*
CC(C)(C)OC(=O)NCCCC[C@H](NC(=O)c1[nH]cnc1C(=O)Nc1ccccc1)C(=O)OC(C)(C)C | -8 | 9% | -24%[9.22 µM] | -1% | -7%[10 µM] | -1%
COc1ccc2c(c1)c(C(=O)CNc1nc(C)cs1)c(C)n2C | 0 | -15% | -8% | -2% | -12% | ?
C=C1C(=O)O[C@@H]2[C@H]3O[C@]3(C)CC/C=C(\C)CC[C@@H]12 | . | -10% | . | 22µM*! | -166% | .
O=Cc1ccc(-n2cccn2)cc1 | 4 | 11% | 9% | -5% | -38% | 14µM*
CC1(C)Cc2c(c(N3CCOCC3)nc3snc(Br)c23)CO1 | 6 | 0% | -16% | -20% | ? | -5%
CCc1cccc(Nc2cc(C)nc3nc(C)nn23)c1 | -4 | 9% | 35µM* | 1% | 25%[10 µM] | -1%
COc1cc(C2C(=O)N(C3CCC(C)CC3)CC(=O)N2CCc2ccc(Cl)cc2)ccc1OC(C)C (stereo unspecified) | . | . | . | 0% | . | .
COc1cc(C#N)c(NC(=S)N2CCOCC2)cc1OC | -3 | 2% | 9% | . | . | -12%
c1cc(C(c2nnnn2C2CCCC2)N2CCOCC2)ccn1 (stereo unspecified) | -1 | -9% | -4% | -10% | -10% | ?
O=C1OC2(c3cc(Br)c(O)c(Br)c3Oc3c2cc(Br)c(O)c3Br)c2c(Cl)c(Cl)c(Cl)c(Cl)c21 | . | 0.79µM* | . | . | -79% | .
SMILES | FBPA coupling cs | RGS12 GoLoco inh | HttQ103 aggreg | VDR inh | HTT ATP protect | KDM4E inh
O=C(CSc1nnc(Cn2nnc3ccccc32)o1)N(Cc1ccc(Cl)cc1)c1ccccc1 | 0 | 3% | 7.1µM* | -7% | -13% | 4%
Oc1ccc(C(c2nnnn2C2CCCCC2)N2CCOCC2)cc1 (stereo unspecified) | 3 | 11% | 2.8µM* | -8% | . | -14%
Cc1nc2c(O)cccc2cc1CO | -37* | -5% | -3%[9.22 µM] | -8% | 5%[10 µM] | 3%
O=C(Cc1nc2ccccc2[nH]1)c1ccc(Cl)cc1 | -6 | . | . | -21% | . | .
O=C(O)Cc1ccc(O)c(O)c1 | -4 | 22% | -15%[9.22 µM] | -2% | -68% | 25µM*
O=c1cc(-c2ccccc2O)oc2c(O)c(O)ccc12 | -56* | -10% | . | . | -28%[1.9 µM] | 11µM*
O=C1NCC(c2ccccc2)C1C(=O)N/N=C\c1ccc(-c2ccc(Cl)c(Cl)c2)o1 (stereo unspecified) | 2 | -1% | -13% | -13% | 1% | ?
Nc1ncnc2c1ncn2C1O[C@H](CO)[C@@H](O)[C@@H]1O (stereo partly specified) | . | . | . | -11% | . | .
O=C1CCCc2c1cc(C(=O)NC1CCSC1=O)c(=O)n2-c1ccccc1 (stereo unspecified) | -38* | 19% | 3%[9.22 µM] | 17% | 1% | ?
COC(=O)C1=C(C)[C@@H](O)[C@@H](C)[C@](C)(c2cc(OC)c(C)c(OC)c2COc2ccccc2)O1 | 1 | 1% | . | -9% | -17% | 0%
COc1ccc(CCNc2nc(SCc3cccc(Cl)c3)nc3ccccc23)cc1OC | . | . | . | 12% | . | .
COc1ccccc1NC(=S)NNC(=O)c1cc(C)nn1C | -3 | 7% | 10% | -15% | -4% | -3%
CN(C)CCCN(Cc1ccccc1)C(=S)Nc1cccc(C(F)(F)F)c1 | 1 | . | 0.0006µM* | -7% | . | 2%
COc1ccc(C(=O)NNC(=O)CSc2nnc(C3CC3)n2C)cc1 | 0 | . | . | -4% | . | .
CCN1C(=O)C(=O)c2cc(C)ccc21 | . | . | . | -3% | . | .
CCN(CC)c1ccc(/C=C2\C(=O)N(c3nnc(C)c(=O)[nH]3)N=C2C)cc1 | -8 | 206% | 11%[9.22 µM] | 16µM* | 3%[10 µM] | ?
Cc1ccc(-n2ncc(C(=O)NCCc3ccccc3)c2C2CCN(C(=O)OC(C)(C)C)CC2)c(C)c1 | . | . | . | -1% | . | .
CN(C(=O)Cc1ccccc1OC(=O)c1ccccc1)c1ccccc1I | 6 | . | . | 2% | . | .
Cn1c(=O)oc2cc(S(=O)(=O)NCc3ccncc3)ccc21 | 4 | 21% | 8.9µM* | 10% | -23%[0.074 µM] | 9%
O=C(/C=C/c1ccc(O)c(O)c1)c1ccccc1O | -7 | 45% | -8%[9.22 µM] | 13% | -40%[10 µM] | 25µM*
Cc1ccc(N=Cc2nc(-c3ccco3)oc2O)cc1 | -1 | 2% | -5% | 21% | 0%[10 µM] | -15%
